Sampled rows, rich in hits. Any-hit rate of the full collection: about 4.8%.
NR1D1 modulator: Rev-erb alpha (human) modulation. P20393. Rev-erbα–FITC-DNA binding, fluorescence polarization, 90 min. activity, % at 10 µM. 370,000 tested, 0.79% active;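 active means activity above about 14%, limit read from the data; passing the limit was not always enough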
DAX1 inh-1: inhibitors of DAX1 repression of SF-1 activated StAR promoter. inhibition, % at 6.8 µM. 370,000 tested, 1.1% active. AID 652010. HEK293T StAR-luciferase reporter, SF-1/DAX-1 repression relief;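 active means inhibition above the mean over all tested compounds plus 3 SD, cut at about 3.6% in these data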;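 further: higher inhibition means more luminescence from relief of DAX-1 repression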
hgDAF12 agonist: activates the H. glycines DAF-12 receptor ligand-binding domain | HEK293 GAL4-hgDAF12 UAS-luciferase reporter, agonist luminescence; normalized to butyrate control | activation, % at 6.8 µM | 370,000 tested, 1.8% active;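 active means activation above a cutoff set at the mean of all screened compounds plus 3 SD, cut at about 10% in these data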
DAX1 inh-2: inhibitors of human orphan nuclear receptor DAX1 (NR0B1) | P51843 | HEK293 Gal4-DAX1 luciferase reporter, luminescence | inhibition, % at 6.75 µM | 340,000 tested, 0.99% active | AID 504766;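 active means inhibition above the mean over all tested compounds plus 3 SD, cut at about 4.2% in these data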;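 further: inhibition shows as a rise in luminescence from relieved DAX1 repression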
ssDAF-12 act: activators of S. stercoralis DAF-12 nuclear receptor; HEK293 ssDAF-12/GRIP1 lit1-tk-luc reporter, luminescence; % of 3 µM dafachronic acid response; activation, % at 6.8 µM; 370,000 tested, 1% active;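 active means activation above the mean over all tested compounds plus 3 SD, cut at about 0.9% in these data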
hcDAF12 agonist: activates DAF-12 receptor from parasite H. contortus | activation, % at 6.8 µM | HEK293 hcDAF-12 lit1-tk-luc reporter, luminescence; 0% DMSO, 100% Δ7-dafachronic acid | 370,000 tested, 1.4% active | AID 652067;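 active means activation above the mean of all tested compounds plus 3 SD, cut at about 5.5% in these data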
DAX1 conf: confirmation of human DAX1 (NR0B1) inhibitors; shares compounds with DAX1 inh-1; HEK293T StAR-promoter luciferase reporter, SF-1/DAX-1 repression; inhibition, % at 6.8 µM; 2,400 tested, 87% active;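 active means inhibition above the average of every tested compound plus 3 SD, cut at about 3.8% in these data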;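 further: active compounds raise luminescence by relieving repression of the StAR reporter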
Target sequence (P51843 whole entry, looked up): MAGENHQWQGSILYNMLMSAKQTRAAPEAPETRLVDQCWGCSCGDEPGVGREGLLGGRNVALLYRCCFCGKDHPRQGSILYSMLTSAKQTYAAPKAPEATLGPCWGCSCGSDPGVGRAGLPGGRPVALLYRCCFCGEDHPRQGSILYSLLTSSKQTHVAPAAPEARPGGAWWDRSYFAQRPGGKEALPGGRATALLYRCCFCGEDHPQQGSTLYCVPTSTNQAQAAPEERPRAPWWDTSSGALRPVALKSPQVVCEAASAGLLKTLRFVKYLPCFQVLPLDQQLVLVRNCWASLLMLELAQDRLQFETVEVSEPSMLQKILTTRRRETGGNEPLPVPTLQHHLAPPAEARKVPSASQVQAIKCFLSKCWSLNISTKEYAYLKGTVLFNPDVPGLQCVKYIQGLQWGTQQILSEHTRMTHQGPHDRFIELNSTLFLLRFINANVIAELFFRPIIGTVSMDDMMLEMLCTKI
SF1 mutant ctr: nonselective inhibitor or artifact in SF-1 mutant DAX1 counter-screen. shares compounds with DAX1 inh-1. HEK293 StAR-luciferase, SF-1 AF2 mutant, luminescence. inhibition, % at 6.8 µM. 2,400 tested, 78% active. AID 652136;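 active means inhibition above the mean of all tested compounds plus 3 SD, cut at about 3% in these data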
A number is an active result; - = inactive; . = no result given.

SMILES	NR1D1 modulator	DAX1 inh-1	hgDAF12 agonist	DAX1 inh-2	ssDAF-12 act	hcDAF12 agonist	DAX1 conf	SF1 mutant ctr
CC(C)C[C@H]1COc2cccc(F)c2S(=O)(=O)N1Cc1cn(CCC2OCCO2)nn1	-	-	-	.	-	-	.	.
O=C(OCc1cn(Cc2ccc(Cl)cc2)nn1)N1CCOCC1	-	-	-	.	-	-	.	.
CCc1ccc2nc(NC(=O)CCCc3cccs3)sc2c1	-	-	-	-	-	-	.	.
O=C(c1cc(-c2ccc(Cl)cc2Cl)on1)N1CCOCC1	.	6.1	-	-	-	-	7.9	-
O=C(CSc1ncn[nH]1)c1cc2ccccc2o1	-	-	-	-	-	-	.	.
O=C(Nc1cccc(-c2nc3ccccc3s2)c1)C1=COCCO1	-	-	-	-	-	-	.	.
COc1ccccc1CNC(=O)c1ccc(S(=O)(=O)N(C)c2ccccc2)cc1	-	-	-	-	-	-	.	.
CC1CCCCN1S(=O)(=O)c1cc2c(=O)nc3ccccn3c2cc1Cl (stereo not given)	-	-	-	.	-	-	.	.
O=[N+]([O-])c1ccccc1S(=O)(=O)Nc1cccc(-c2ccc(N3CCOCC3)nn2)c1	-	5.2	-	-	-	-	7.0	5.2
O=C(C1CCN(c2cncnc2)CC1)N1CCCC1	-	-	-	.	-	-	.	.
CCCn1cnc2cc(NCc3ccccn3)ccc21	-	5.0	-	-	-	-	3.8	-
Cc1ncc(CO)c(CO)c1O	-	-	-	-	-	-	.	.
O=C(CSc1nc2ccccc2[nH]1)NN=Cc1ccccc1C(=O)O	-	5.5	-	.	-	5.9	12.0	7.8
CC1CCC(NC(=O)c2cc3ccccc3cc2O)CC1 (stereo not given)	-	8.0	-	-	-	-	10.5	6.7
N#Cc1cccc(-c2ccccc2C(=O)NC2CCCCN(Cc3ccc(Cl)cc3)C2=O)c1 (stereo not given)	-	-	-	.	-	-	.	.
COCCNc1c(-c2cc3ccc(C)c(C)c3[nH]c2=O)nc2ccccn12	-	4.9	-	-	-	-	6.1	3.3
Fc1ccc(-c2csc(N3CCOCC3)n2)cc1	-	-	-	-	-	-	.	.
COc1ccc(-n2nc(C(=O)NCC(=O)N3CCCCC3)c3ccccc3c2=O)cc1	-	-	-	-	-	-	.	.
O=C(c1ccc(-c2ccccc2Cl)o1)N1CCCCCCC1	-	5.4	10.8	-	-	-	8.4	6.1
O=C(O)Cn1c(SCc2ccccc2)nc2ccccc21	-	-	-	-	-	-	.	.
O=C(NCC1(N2CCCCC2)CCCCC1)c1cccc(NS(=O)(=O)c2ccccc2)c1	-	6.9	-	-	-	-	8.3	4.1
COc1ccc(-c2nc3c(C)cc(Br)cn3c2Cc2ccccc2C(F)(F)F)cc1OC	-	-	-	.	-	-	.	.
Fc1ccccc1Cn1ccc2ccc(-c3ccc4ccn(Cc5ccccc5F)c4c3)cc21	-	-	-	.	-	-	.	.
CC(C)Oc1ccc(S(=O)(=O)N2CCCCC2)cc1NC(=O)CN1C(=O)NC(C)(C2CC2)C1=O (stereo not given)	-	4.7	-	-	-	-	-	-
Cc1ccc(C)c(OCc2cc(C(=O)N3CCN(c4ccccc4)CC3)no2)c1	-	6.3	-	-	-	-	5.3	4.8
SMILES	NR1D1 modulator	DAX1 inh-1	hgDAF12 agonist	DAX1 inh-2	ssDAF-12 act	hcDAF12 agonist	DAX1 conf	SF1 mutant ctr
Cc1cccc(OCC(C)CN2CCC(C(O)(c3ccccc3)c3ccccc3)CC2)c1 (stereo not given)	-	-	-	.	-	-	.	.
O=C(NCCc1ccccc1)c1ccc([N+](=O)[O-])cc1	-	5.3	-	-	-	-	13.0	7.1
O=C(Nc1cccc(F)c1)Nc1ccc2c(c1)OCO2	-	7.0	-	-	-	-	9.2	5.3
O=C(Nc1ccc(F)c(Cl)c1)N1CCCCCC1	-	4.7	-	-	-	-	5.2	5.8
CCOC(=O)CC[C@@H]1CC[C@]2(CCCN(S(=O)(=O)c3ccccc3)C2)O1	-	-	-	.	-	-	.	.
Cn1cc(CCOCc2ccccc2)c2ccccc21	-	-	-	.	-	-	.	.
CC(C)Sc1nnc(NC(=O)c2ccc3c(c2)OCO3)s1	-	5.3	-	-	-	-	7.7	4.4
CCOC(=O)C1=CCN(S(=O)(=O)c2ccc(Br)cc2)C1c1cccc(F)c1 (stereo not given)	-	-	-	.	-	-	.	.
N=C(N)c1ccc(Cl)cc1	-	-	-	-	-	-	.	.
O=C(NCCc1ccc(F)cc1)c1cc2ccccn2n1	-	-	-	.	-	-	.	.
COc1ccc(O)c(C(=O)CC(=O)c2cccnc2)c1	-	6.5	-	-	-	-	7.3	6.9
CC(C)=CC(=O)Nc1ccc2c(c1)OCO2	-	6.1	-	-	-	-	12.2	7.7
COC(=O)C1=C(C)N(Cc2ccc(C(F)(F)F)cc2)C(=NCc2ccccc2C(F)(F)F)NC1c1cccc(Cl)c1 (stereo not given)	-	-	-	.	-	-	.	.
CC(=O)N1N=C(c2ccc(Br)cc2)CC1c1cn(C)c2ccccc12 (stereo not given)	-	-	-	-	-	-	.	.
O=C(NCC1CCCO1)c1cc2ccccc2cc1O (stereo not given)	-	5.0	-	-	-	-	6.1	4.3
C#CCNC(=O)C[C@H]1C[C@@]2(C(=O)OC)C(=C[C@H](COCc3ccccc3)O[C@@H]2C)N(Cc2ccc3c(c2)OCO3)C1=O	-	-	-	.	-	-	.	.
OCCN1C[C@@H](O)[C@@H](O)C(O)C1CO (stereo not given in full)	-	.	.	.	.	.	.	.
Cc1cccc(N2CCN(C(=O)c3[nH]c(C(F)(F)F)nc3-c3ccccc3)CC2)c1C	-	10.4	-	.	-	-	9.8	-
O=C(Nc1ccccc1F)N1CCc2ccccc2C1	-	6.4	-	-	-	-	6.8	7.1

High-throughput results as filed in PubChem.
